Measurements taken from PubChem BioAssay AID1671190 (National Center for Advancing Translational Sciences (NCATS), 2021).
Hit rate of the full screen: of about 580,000 compounds, about 6,100 (1.1%) were called active. Entries that show only a call come without a potency. About 15% were inconclusive and are not listed. The call rests on the fitted dose curve; in most records, active means well fitted inhibition curve with a large enough effect; inconclusive means small, poorly fitted or top-dose-only effect, or another doubt; inactive means no such curve, though single readings can be large or run the other way. Only a selection was taken, and actives are over-represented in it overall.

Molecular target: Polyunsaturated fatty acid lipoxygenase ALOX12 (Homo sapiens) (UniProt P18054)
Sequence (P18054 whole entry, looked up): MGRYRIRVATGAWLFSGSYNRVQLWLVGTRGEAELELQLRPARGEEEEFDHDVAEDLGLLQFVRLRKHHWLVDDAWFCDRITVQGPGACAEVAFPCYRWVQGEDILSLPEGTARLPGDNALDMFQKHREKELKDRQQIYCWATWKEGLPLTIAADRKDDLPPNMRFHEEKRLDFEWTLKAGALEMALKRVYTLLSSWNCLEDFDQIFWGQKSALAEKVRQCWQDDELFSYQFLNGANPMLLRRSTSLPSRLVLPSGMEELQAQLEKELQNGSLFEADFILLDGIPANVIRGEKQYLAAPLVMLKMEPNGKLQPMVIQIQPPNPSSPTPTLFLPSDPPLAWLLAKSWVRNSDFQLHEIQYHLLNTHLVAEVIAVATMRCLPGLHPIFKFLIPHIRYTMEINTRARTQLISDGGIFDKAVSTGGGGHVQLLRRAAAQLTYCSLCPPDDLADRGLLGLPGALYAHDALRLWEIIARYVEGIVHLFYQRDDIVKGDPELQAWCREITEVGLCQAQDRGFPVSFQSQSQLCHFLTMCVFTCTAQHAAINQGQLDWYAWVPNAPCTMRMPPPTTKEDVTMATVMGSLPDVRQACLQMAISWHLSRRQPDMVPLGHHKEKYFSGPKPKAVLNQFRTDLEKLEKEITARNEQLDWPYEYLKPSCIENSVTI
Test: Primary qHTS assay for inhibitors of human arachidonate 12S-lipoxygenase (ALOX12): Round 2
Conditions: purified 12hLO, xylenol orange hydroperoxide absorbance; series mostly up to 108 µM
Procedure, shortened: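 Hydroperoxide product was detected by ferrous iron/xylenol orange as the 573 to 405 nm absorbance ratio. Arachidonic acid at 40 uM (final) was turned over for 30 min at room temperature by 150 nM human 12hLO, pH 7.0 Hepes buffer, after 15 min compound preincubation.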
Potency means the concentration at half of the fitted maximal effect.

| SMILES | Potency |
| --- | --- |
| C#CCNC(=O)CC[C@@H]1CNC(=O)[C@@H]2C[C@H](NC(=O)Nc3cccc(Cl)c3)CN12 | inactive |
| COc1ccccc1CN(C)C(=O)NCc1ccc(S(=O)(=O)N2CCCCC2)cc1 | inactive |
| O=C(CN1CCN(C(=O)CCCc2c[nH]c3ccccc23)CC1)NC1CC1 | inactive |
| Cc1ccc(NC(=S)Nc2ncccc2C)c(C)c1 | 8.91 µM (active) |
| Cc1nn(C)c2c1c(C(F)(F)F)cc(=O)n2C(C)C(=O)NCc1ccc(Cl)cc1 (stereo not drawn) | inactive |
| CC(=O)OCC1(COC(C)=O)COCC(COC(C)=O)(COC(C)=O)C1=O | inactive |
| O=C(c1cccc(Cl)c1)N1CCc2nc(C3CC3)nc(-c3ccc(Cl)cc3)c2C1 | inactive |
| O=C(NCCCNC(=O)c1nc2ccccc2c(=O)[nH]1)c1cccnc1 | inactive |
| Cc1ccc2nc(-c3ccco3)c(Cc3cccc(Cl)c3)n2c1 | 25.1 µM (active) |
| O=C(c1cccc(F)c1)N1CCN(c2ccc([N+](=O)[O-])c3cccnc23)CC1 | 39.8 µM (active) |
| O=C(Nc1cccc(Cl)c1)c1csnn1 | inactive |
| Cc1ccc([C@H]2N[C@]3(CCCN(Cc4ccccc4)C3=O)[C@H]3C(=O)N(Cc4ccccc4)C(=O)[C@@H]23)cc1 | inactive |
| O=C(NCCc1nc2ccccc2[nH]1)c1ccc(N2CCCN(Cc3cccc(F)c3)C2=O)cc1 | inactive |
| Cc1ccc(NC(=O)C2=Cc3sc4c(c3CS2)CCCC4)c(C)c1 | 20 µM (active) |
| CC(C)C(=O)N1CCN(C(=O)c2cc3ccccc3n2C)CC1 | inactive |
| COc1ccc(CNC(=O)C(C)[C@@H]2CCc3c(C)cc(OCCN4CCOCC4)c(C)c3C2)cc1 (stereo partly drawn) | inactive |
| CC1=C(C(=O)OC(C)C)C(c2ccncc2)c2c(nc(SCc3ccccc3)[nH]c2=O)N1 (stereo not drawn) | inactive |
| CN(CC(=O)Nc1ccc(Cl)cc1)C(=O)c1ccc(COc2ccccc2)cc1 | inactive |
| CCOC(=O)CSc1ncn(-c2nc(NC(C)(C)C)nc(N(C)C)n2)n1 | inactive |
| Cc1cccc(N2CCN(C(=O)c3ccccc3NC(=O)C3CCCCC3C(=O)O)CC2)c1 (stereo not drawn) | inactive |
| Cc1cccc(-c2cc(C(=O)NCC3CCCO3)c3ccccc3n2)c1 (stereo not drawn) | inactive |
| CCOC(=O)/C=C/c1ccc(C(F)(F)F)cc1S(=O)(=O)NC(C)(C)C | inactive |
| CN1CCC(CNC(=O)CCc2c[nH]c3ccccc23)CC1 | inactive |
| CC(=O)NC(NC(=S)Nc1c(C)n(C)n(-c2ccccc2)c1=O)C(Cl)(Cl)Cl (stereo not drawn) | inactive |
| CCOC(=O)c1c(S(=O)(=O)N2CCCC2)nn(C)c1C | 14.1 µM (active) |
| CCc1ccc(C(=O)Nc2ccc(Cl)cc2)cc1S(=O)(=O)N1CCOCC1 | inactive |
| CN(C)c1ccc(C=C2C(=O)OC3(CCCC3)OC2=O)cc1 | 44.7 µM (active) |
| Cc1ccc(-n2ncc3c(NNC(=O)C4CCCCC4)ncnc32)cc1 | inactive |
